# Measurements from PubChem BioAssay AID624117 (National Center for Advancing Translational Sciences (NCATS), 2012).
# Records with an inconclusive call do not appear. Activity calls are given as the source filed them. Calls come from the whole dose curve; as a rule, active = well fitted curve in the direction sought with a large enough effect; inconclusive = small, poorly fitted or top-dose-only effect, or another doubt; inactive = no such curve, though single readings can be large or run the other way.
# Test: qHTS Assay for Rab9 Promoter Activators: Hit Validation Using Renilla Luciferase Read-Out; for activation (negative = inhibition): % of control where 0% means no effect
# Conditions: Huh7 NPC1 promoter Renilla luciferase reporter, 24 h; series mostly up to 76.9 µM; activation (negative = inhibition): at the top concentration
# Outline: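 Hit validation in Huh7 NPC promoter-luciferase reporter line: compound treatment 24 h at 37 deg C, then luminescence measured after 10 min room-temperature incubation with […] reagent.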
# Potency is the fitted concentration of half-maximal effect.
Structure (SMILES),activation (negative = inhibition),Potency
O=C(NCCc1ccccc1)c1cc2ncc(Br)cn2n1,-6.42% (inactive),
O=C(CSc1nnc(-c2ccccn2)o1)Nc1ccccc1F,-9.17% (inactive),
Cc1noc(/C=C/N(C)C)c1S(=O)(=O)N1CCCC(C(=O)N2CCCCC2)C1 (centres undefined),-7.89% (inactive),
COc1ccccc1CNC(=O)COc1ccc(C)cc1,3.98% (inactive),
COc1ccc(-c2nnc(SCC(=O)/C(C#N)=C(\C)N)o2)cc1,6.56% (inactive),
O=C(COc1ccccc1F)Nc1ccc(-c2nc3ccccc3s2)cc1,-14.2% (inactive),
CCOc1cc(C(=O)N=c2sccn2C)ccc1OC(F)F,4.68% (inactive),
CC(C)C1(CCNC(=O)c2cccs2)CCOC(C)(C)C1 (centres undefined),-5.65% (inactive),
COC(=O)c1cn(NC(=O)C2CCCCC2)c(=O)c2ccccc12,-1.87% (inactive),
CN(C)C(=O)[C@H]1C[C@H]1[C@@H](O)[C@H](CO)NC(=O)[C@H](COCc1ccccc1)NC(=O)OC(C)(C)C,-12% (inactive),
Cc1ccc(NC(=O)c2c(O)c3ccccc3n(C)c2=O)nc1,10.5% (inactive),
COc1ccccc1C(=O)Nc1nnc(SCC(=O)NC2CCCC2)s1,5.46% (inactive),
Nc1nc(SCCO)[nH]c(=O)c1NC(=O)c1ccco1,10.2% (inactive),
COC(=O)c1ccc(NC(=O)c2ccc3nc(C)sc3c2)cc1,7.49% (inactive),
COc1ccc(NC(=O)Nc2ccc(Cc3ccncc3)cc2)cc1OC,5.7% (inactive),
Cc1ccc(NC(=O)c2cccc(N3C(=O)CCC3=O)c2)nc1,-4.93% (inactive),
COC(=O)c1ccccc1NC(=O)c1ccc(-c2ccc(Br)cc2)o1,-44.9% (inactive),
Cc1c(C(O)CN2CCN(Cc3ccc4c(c3)OCO4)CC2)c2ccccc2n1C (centres undefined),11.6% (inactive),
Cc1ccc(C)c(Nc2cc(C)nc3ncnn23)c1,-3.45% (inactive),
O=C(COC(=O)c1ccc(-c2nnc(-c3ccccc3)o2)cc1)c1ccccc1,-23.9% (inactive),

Structure (SMILES),activation (negative = inhibition),Potency
CCOC(=O)CSc1nc2cc3c(cc2cc1C#N)OCO3,2.66% (inactive),
CC(=O)c1c(C)[nH]c(C(=O)Nc2cccc(S(=O)(=O)N(C)C)c2)c1C,,26 µM (active)
CCC(=O)N1c2ccccc2NC2=C(C(=O)CCC2)C1c1ccc(N(C)C)cc1 (centres undefined),4.45% (inactive),
CCCOP(=O)(c1ccc(N(C)C)cc1)C(O)c1cccnc1 (centres undefined),-3.35% (inactive),
COc1ccccc1NC(=S)NCc1ccc(Cl)cc1,1.13% (inactive),
CCC(=O)Nc1cc(-c2cc3ccccc3oc2=O)ccc1OC,3.28% (inactive),
Cc1ccc(S(=O)(=O)/N=C2\C=C(Nc3cccc(C(=O)O)c3)C(=O)c3ccccc32)cc1,-90.7% (inactive),
CC1CC(C)CN(CC(=O)N2CCOCC2)C1 (centres undefined),-13.3% (inactive),
CCN(Cc1nc2cc(Cl)ccc2c(=O)[nH]1)C(=O)C1CC(=O)N(c2cccc3ccccc23)C1 (centres undefined),3.31% (inactive),
CCCCCCOc1ccc(OC(=O)c2cccnc2)cc1,,2.07 µM (active)
CCCCn1c(Nc2ccc(OC)cc2)nc2ccccc21,-1.27% (inactive),
Cc1cccc(N2CCN(C(=S)c3ccccc3)CC2)c1,1.13% (inactive),
Cc1ccc(S(=O)(=O)N2CCN(c3cnn(C)c(=O)c3Cl)CC2)cc1,-10.5% (inactive),
Nc1ccc(C(=O)Nc2ccccc2N)cc1,,8.23 µM (active)
Cn1c(SCc2ccccc2)nnc1-c1cnccn1,13.7% (inactive),
CC(=O)NC(CCCN1C(=O)c2ccccc2C1=O)c1nnn(C)n1 (centres undefined),2.21% (inactive),
CCOc1ccc(CNC(=O)C2CCCN(S(C)(=O)=O)C2)cc1OC (centres undefined),-4.35% (inactive),
O=C(CCc1cccc(Cl)c1)NC1CCCN(Cc2ccccc2F)C1 (centres undefined),-8.65% (inactive),
Cc1csc(NC(=O)CSc2nnc(-c3ccncc3)o2)n1,-19.1% (inactive),
